# Experimental data taken from PubChem BioAssay (NCI).
# This is part of a sample that, as a whole, favours compounds with a hit. Of some 79,000 tested, about 15% had one in any assay. Unmarked numbers belong to inactive results. The source made the active and inactive calls. Cut-off read from the data, not from the text of the source: active = growth inhibition above about 70%; inactive = the rest.
# Key:
# [1] = NCI Yeast Anticancer Drug Screen. Data for the rad50 strain (AID 155);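 note: 0% = growth of vehicle-only cultures of the same strain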; conditions: S. cerevisiae rad50 strain growth inhibition; at 50.0 µM; stronger effect = higher value
# Summary of the method: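 Cells are treated with compound, grown, and their growth is then scored against vehicle-only cultures of the same repair-deficient yeast strain.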
# [2] = NCI Yeast Anticancer Drug Screen. Data for the mec2-1 strain (AID 157); conditions: S. cerevisiae mec2-1 strain, at 50.0 µM, stronger effect = higher value
# Summary of the method: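 Growth inhibition is read against vehicle-treated controls after compound exposure of the mec2-1 yeast strain, which is defective in DNA damage repair or cell cycle control.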
# [3] = NCI Yeast Anticancer Drug Screen. Data for the sgs1 mgt1 strain (AID 161);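 note: 0% = growth of cultures given vehicle only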; conditions: S. cerevisiae sgs1 mgt1 strain, at 50.0 µM, stronger effect = higher value
# Summary of the method: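 Percent growth inhibition was derived by comparing compound-exposed mutant yeast with vehicle-exposed cultures. The strain carries alterations in DNA damage repair.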
# [4] = NCI Yeast Anticancer Drug Screen. Data for the cln2 rad14 strain (AID 165);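 note: 0% = growth equal to vehicle treated cultures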; conditions: S. cerevisiae cln2 rad14 strain, at 50.0 µM, stronger effect = higher value
# Summary of the method: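 Growth inhibition, relative to vehicle-treated controls, is the read-out. The test organism is a yeast strain with defined genetic alterations, cln2 rad14.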
# [5] = NCI Yeast Anticancer Drug Screen. Data for the bub3 strain (AID 167); conditions: S. cerevisiae bub3 mutant strain, at 50.0 µM, stronger effect = higher value
# Summary of the method: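 Part of a panel of yeast mutants defective in DNA damage repair or cell cycle regulation. Each strain is grown with compound, and inhibition is calculated relative to solvent-treated cultures.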
# [6] = NCI Yeast Anticancer Drug Screen. Data for the mlh1 rad18 strain (AID 175); conditions: S. cerevisiae mlh1 rad18 strain growth inhibition; at 50.0 µM; stronger effect = higher value
# Summary of the method: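 Cells of a genetically altered yeast strain, deficient in DNA damage repair, were treated with compound. Their growth was then compared with that of vehicle-treated cultures to give inhibition.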
Compound,growth inhibition [1],growth inhibition [2],growth inhibition [3],growth inhibition [4],growth inhibition [5],growth inhibition [6]
CCOP(=O)(/C=C/c1cc(OC)ccc1OC)OCC,-0.05%,-12.8%,-32.4%,-24.5%,-29.8%,-26.1%
NC1CCCC[C@H]1N.N[C@@H]1CCCC[C@@H]1N.O=C(P(=O)([O-])[O-])P(=O)([O-])[O-].[Pt+4].[Pt+4],20.2%,3.85%,-13.7%,2.7%,-6.6%,10.3%
ClCc1ccccc1,40%,8.8%,4.9%,-19.7%,30.6%,22.5%
C(=C\c1cccs1)/CN1CCC2CCC(C2)C1 (stereo unspecified),-3.25%,-4.15%,2.1%,-17.1%,6.35%,-10.8%
O=C1C=CC(=O)N1c1ccccc1Cl (tested in a mixture with another compound),20.2%,4.15%,20.5%,4.2%,21.2%,6.7%
S=C1c2ccc(Cl)cc2-n2cnnc2C2CSCN12 (stereo unspecified),-4.1%,10.8%,7.9%,0.9%,-6.1%,26.4%
Nc1ccc2ncccc2c1 (tested in a mixture with another compound),39.2%,97.5% (active),45.5%,56.4%,46.5%,26.2%
O=C1OCC2(CO)SC(c3ccccc3)NC12 (stereo unspecified),-11.1%,-0.3%,-17.1%,-20.6%,-4.6%,-7.45%
COS(=O)(=O)c1ccc(C)cc1,24.2%,-1.85%,-8.2%,12.7%,-7.7%,-3.75%
Nc1cc(Cl)ccc1Cl,1.1%,-11.3%,-19.2%,-24.9%,1.15%,-11.8%
C[As+](C)(C)c1ccc(Br)c([N+](=O)[O-])c1,7.6%,-0.85%,-6%,-13.2%,-1.3%,10.9%
O=C(c1ccccc1)C1CN(C2CCCC2)C1c1ccccc1 (stereo unspecified),-10.2%,7.6%,-1.55%,-27.3%,10.4%,16.1%
CC(C)OP(=O)(OC(C)C)C(C)(C)O,2.8%,3.8%,12.9%,21.3%,-1.35%,-32.1%
O=C(CCN1CC=C(c2ccccc2)CC1)c1ccc(F)cc1,76.5% (active),51.5%,88.6% (active),67.5%,64.2%,92.3% (active)
CCN(CC)CCc1ccncc1,12.6%,10.1%,6.65%,30%,-5.05%,9.65%
CCOC(=O)CC(=O)CCl.[Cu+2],-14.9%,-8.9%,-40.4%,-31.6%,-15.9%,-3.2%
Oc1c(Cl)cc(Cl)cc1C1N(Cc2ccc(N(CCCl)CCCl)cc2Cl)CCCN1Cc1ccc(N(CCCl)CCCl)cc1Cl,-0.6%,15.6%,18.6%,-6%,-4%,18%
O=[P+](O)c1cccnc1,6.6%,-8.05%,14.2%,17.4%,16.7%,13.8%
Cc1ccc2cc3c(ccc4ccccc43)c3c2c1CC3,-9.05%,-23.9%,-2.75%,-3.4%,13.3%,1.85%
O=C(O)C(=O)O.[Co].[NH-]CC[NH-].[NH-]CC[NH-],4.9%,13.4%,6.65%,-12.8%,22.4%,12.8%
NC(=O)C1(Br)CCCCC1,-11.8%,-18.9%,-10.5%,-7.25%,8.45%,-3.55%

Compound,growth inhibition [1],growth inhibition [2],growth inhibition [3],growth inhibition [4],growth inhibition [5],growth inhibition [6]
C[C@]12CCC(=O)C=C1CC[C@@H]1[C@@H]2CC[C@]2(C)C(=O)[C@H](n3ccnc3)C[C@@H]12,-1.35%,2.45%,0.9%,3.2%,-1.2%,5.65%
O=C(c1cc(N(CCCl)CCCl)c([N+](=O)[O-])cc1[N+](=O)[O-])N1CCOCC1,-1.6%,-3.55%,13.2%,3.55%,19.3%,-3.75%
CN1CCC(O)(c2ccccc2)C(c2ccccc2)C1 (stereo unspecified),0.25%,1.05%,-8.45%,0.4%,0.6%,-0.05%
CC[N+](C)(C)c1ccc(C)c(OC(=O)NC)c1,-4.35%,-11.2%,-0.2%,-24.8%,15.3%,-0.45%
O=C(Nc1cccc(Cl)c1Cl)C(Cl)(Cl)Cl,11.8%,20.9%,19.4%,6.35%,31.2%,28.8%
O=[N+]([O-])c1c(Cl)cc(Cl)c([N+](=O)[O-])c1Cl,15.6%,5.25%,17.1%,3.9%,2.85%,32.1%
CCCCN(CCCC)CC(O)c1cc(Cl)c(Cl)cc1C (stereo unspecified),10.5%,-13.2%,35.1%,-1.3%,27.4%,25.3%
Clc1cccc(Cl)c1CBr,23.1%,-19.1%,19.3%,15.8%,15.3%,10.1%
CC(C)(Br)[N+](=O)[O-],9%,-3.55%,4.45%,10.2%,10.8%,1.8%
CCCCCCCCCCCCCCCC(=O)OCC1OC(OC)C2NP(=O)(N(CCCl)CCCl)OC1C2O (stereo unspecified),35.4%,-13.3%,-40.4%,-20.9%,66.7%,73% (active)
CC[As](=O)(O)CCCc1ccccc1,5.55%,32.9%,14.9%,3.1%,-0.15%,-2.05%
CN1CCC(O)(c2ccc(Br)cc2)C(C(=O)c2ccc(Br)cc2)C1 (stereo unspecified),96.1% (active),12.3%,99% (active),-2.65%,0.35%,34.8%
COc1c2occc2c(CCl)c2ccc(=O)oc12,26.6%,11.2%,14.3%,24.4%,5.8%,28.1%
CC(C)[C@]12O[C@H]1[C@@H]1O[C@]13[C@]1(O[C@H]1C[C@H]1C4=C(C(=O)OC4)[C@@H](O)C[C@@]13C)[C@@H]2O,-8.4%,-18.4%,6%,-5.85%,-0.3%,-12.8%
CCCCCCC(Cn1ccnc1)c1ccc(Br)cc1 (stereo unspecified),98.2% (active),98.8% (active),95.8% (active),98.3% (active),99.5% (active),91.7% (active)
Nc1nn[nH]n1 (tested in a mixture with another compound),-4.65%,1.45%,-3.7%,-27.1%,0.05%,-3.05%
CC[C@@H](C)C(=O)O[C@H]1[C@H](O)[C@H]2[C@@H](CN3C[C@@H](C)CC[C@H]3[C@@]2(C)O)[C@@H]2C[C@]34O[C@]5(O)[C@@H](OC(=O)[C@@](C)(O)CC)CC[C@@]3(C)[C@@H]5[C@@H](OC(C)=O)[C@@H](OC(C)=O)[C@H]4[C@@]21O,11.8%,-15.3%,0.75%,-4.3%,8.75%,7.35%
CC[C@@H]1[C@H]2C[C@H]3[C@@H]4N(C)c5ccccc5[C@]45C[C@@H](C2[C@H]5O)N3[C@H]1O (stereo partly specified),-12.4%,-6.15%,-5.15%,5.05%,-13.7%,15.6%
CCC(CCl)NC(CC(C)C)CC(C)C (stereo unspecified),-1.95%,2.95%,-6.75%,-10.5%,-4.7%,-10.8%
ClCCN(CCCl)c1ccc2c(c1)Cc1cc(Br)ccc1-2,15%,2%,40.7%,30.8%,2.6%,6.9%
